# Measurements as given in PubChem BioAssay AID2314 (National Center for Advancing Translational Sciences (NCATS), 2010).
# Among all 300,000 compounds or so, about 37,000 (12%) were called active. Rule as the data show it: active = max response mostly above about 13% (no sharp cut-off); inactive = mostly below about 14%. This excerpt belongs to a sample that is enriched for actives.
# Experiment: Cycloheximide Counterscreen for Small Molecule Inhibitors of Shiga Toxin; also: read at 38.3 µM for the half of the compounds with a filed dose; 0% is about no effect
# Settings: cell reporter, cycloheximide protein synthesis inhibition counterscreen; active compounds read high
row,Compound,max response
1,Cc1ccc2nc(NC(=O)C3CCN(S(=O)(=O)c4ccc5c(c4)oc(=O)n5C)CC3)sc2c1,-6.17% (inactive)
2,O=C(CCCOc1ccccc1)NCc1ccco1,8.48% (inactive)
3,O=C1CN(Cc2ccccc2)S(=O)(=O)c2ccccc21,-0.808% (inactive)
4,O=C(N/N=C1\CCSC1)c1cc(Cl)ccc1O,18.7% (active)
5,COCC1CCN(C(=O)c2ccc3oc(Cc4ccccc4)nc3c2)C1 (centres undefined),39.1% (active)
6,O=C(Oc1cccnc1)c1cc2ccccc2oc1=O,-1.97% (inactive)
7,O=C(CSc1nnnn1-c1ccc2c(c1)CCC2)Nc1ccc2c(c1)OCCO2,22.4% (active)
8,C=CCNC(=S)N/N=C/c1ccc(OCc2ccccc2)cc1,-1.7% (inactive)
9,CC(C)(C)n1nnnc1C(c1ccccc1F)N1CCN(C(=O)c2ccco2)CC1 (centres undefined),-1.72% (inactive)
10,CCC(=O)N1CCc2cc(S(=O)(=O)CCC(=O)N3CCN(c4ccccc4F)CC3)ccc21,2.85% (inactive)
11,Cc1ccc(-c2nc(CS(=O)(=O)CC(=O)NCc3ccc4c(c3)OCO4)c(C)o2)cc1,-6.73% (inactive)
12,CCc1cc(=O)oc2cc(C)cc(OCC(=O)N3CCC[C@@H]3C(=O)O)c12,-2.38% (inactive)
13,Cc1ccc(-n2nc3cc(C)c(NC(=O)c4cccnc4)cc3n2)cc1,15.8% (active)
14,O=C(CNCc1ccc(Cl)cc1)Nc1cccc(C(=O)O)c1,-7.34% (inactive)
15,CC(C)OC(=O)c1ccc(COc2ccc3ccc(=O)oc3c2)o1,22.4% (inactive)
16,Cc1nnc(CN(C)Cc2cn[nH]c2-c2ccc(-c3ccccc3)cc2)o1,14.6% (active)
17,O=C(NC(=S)NC1CCSC1=O)c1ccccc1F (centres undefined),24.5% (active)
18,COc1ccccc1NC(=O)/C=C/C(=O)O,-1.17% (inactive)
19,O=C1NCC(=O)N(Cc2ccccc2)/C1=C/c1ccccc1,-7.39% (inactive)
20,CC(CCc1ccccc1)NC(=O)COC(=O)c1ccc(F)cc1 (centres undefined),-6.34% (inactive)
21,CCOC(=O)c1ccc(NC(=O)Cn2nnc(-c3ccc(C)cc3)n2)cc1,-3.53% (inactive)
22,O=C(NCc1cccc(Cl)c1)C1CCN(c2nnc(N3CCCC3=O)s2)CC1,-2.64% (inactive)
23,COc1ccc(N2CCN(CCNC(=O)Nc3cc(Cl)ccc3Cl)CC2)cc1,-4.73% (inactive)
24,N/C(=N\OC(=O)c1ccc2c(c1)OCO2)c1ccc(Br)cc1,32.7% (active)

row,Compound,max response
1,CCCCc1cc(=O)oc2c(C)c(OCC(=O)N3CCC(C(N)=O)CC3)ccc12,-2.86% (inactive)
2,CC1CCCN(S(=O)(=O)c2ccc(-c3ccc(=O)[nH]n3)o2)C1 (centres undefined),-2.93% (inactive)
3,CC(=O)Nc1ccc(S(=O)(=O)NC2Cc3ccccc3C2)cc1,-1.22% (inactive)
4,COc1ccc(NC(=O)ON=C2c3ccccc3-c3ccccc32)cc1,36.1% (active)
5,CCn1c(SCC(=O)NC2CC2)nnc1-c1ccncc1,5.06% (inactive)
6,CCc1nnc(NC(=O)[C@@H](NC(=O)c2cccc(C)c2)C(C)C)s1,-2.22% (inactive)
7,O=C(CN1CCN(c2ccc(O)cc2)CC1)NC1CCCc2ccccc21 (centres undefined),-4.39% (inactive)
8,CCOC(=O)CSc1nc(N2CCOCC2)c2c(c1C#N)CC(C(C)C)OC2 (centres undefined),-2.94% (inactive)
9,O=C(CNC(=O)c1ccco1)OCC(=O)c1ccccc1,19.9% (inactive)
10,Cc1c(C)c(C)c(S(=O)(=O)N2CCC3(CC2)OCCO3)c(C)c1C,-1.61% (inactive)
11,Cc1cc(C)c(C#N)c(SCC(=O)Nc2ccccc2)n1,14% (active)
12,COc1cccc(-n2cc3c(c2-c2ccccc2)c(=O)n(C)c(=O)n3C)c1,57.2% (active)
13,C=CCN1C(=O)C2(OCCCO2)c2cccc(Cl)c21,1.84% (inactive)
14,O=C(Cc1ccccc1)N1CCN(S(=O)(=O)c2ccc([N+](=O)[O-])cc2)CC1,-3.27% (inactive)
15,CCn1c(C(O)c2cc(OC)ccc2OC)nc2ccccc21 (centres undefined),5.8% (inactive)
16,CS(=O)(=O)Nc1cccc(-c2cn3ccccc3n2)c1,19.3% (active)
17,Oc1ccc(Cl)cc1C1C=C(c2ccc3c(c2)OCO3)NC(c2c(F)cccc2Cl)N1 (centres undefined),59.8% (active)
18,CCCc1c(C)nc2c(Br)cccc2c1Cl,-2.12% (inactive)
19,Cc1ccccc1C(=O)N1CCC(C(=O)Oc2ccc(C#N)cc2)CC1,-2.38% (inactive)
20,COc1cccc(/C=N/Nc2ccc(Cl)nn2)c1,25.6% (active)
21,CNS(=O)(=O)c1cccc(C(=O)NC2CCCc3ccccc32)c1 (centres undefined),-2.97% (inactive)
22,COc1ccc(Cl)cc1NS(=O)(=O)c1cccc(C(=O)NCC2CCCO2)c1 (centres undefined),-3.64% (inactive)
23,CC1(C)C(C=C(Cl)Cl)C1C(=O)N(Cc1ccc(Cl)cc1)C1CCS(=O)(=O)C1 (centres undefined),3.61% (inactive)
24,COc1ccc(-c2c(NC(=O)c3ccco3)oc3ccc(Cl)cc3c2=O)cc1,1.49% (inactive)

row,Compound,max response
1,O=S(=O)(NCCCCCCNS(=O)(=O)c1c(F)cccc1F)c1ccc2c(c1)OCCO2,-6.04% (inactive)
2,NC(=O)c1cc(S(=O)(=O)NCCCc2ccco2)cs1,-2.26% (inactive)
3,Cc1cc(NC(=O)Nc2ccccc2[N+](=O)[O-])no1,16.1% (active)
4,O=C(OCc1ccc(Br)cc1)c1cccc(-c2nnc(-c3ccccc3)o2)c1,13.9% (inactive)
5,CCOC(=O)C1CCN(C(=O)COc2cc(C)c(Br)c(C)c2)CC1,-0.76% (inactive)
6,CCS(=O)(=O)Nc1ccc(C2=NN(C(C)=O)C(c3cccs3)C2)cc1 (centres undefined),16% (inactive)
7,Cc1cnc(NC(=O)c2ccccn2)s1,26.4% (active)
8,O=C(Nc1ccccc1C(=O)N1CCCCC1)c1ccco1,-0.706% (inactive)
9,CCC(NC(=O)c1ccccc1NC(=O)c1ccccc1)C(=O)NNC(=O)CSc1nc2ccccc2o1 (centres undefined),16.5% (active)
10,Cc1ccc(CNC(=O)Cn2cnc(S(=O)(=O)N3CCCCC3)c2)o1,6.21% (inactive)
11,CCCC(C(=O)NC1CCCC1)N(C(=O)Cn1nnc(-c2ccc(C)o2)n1)c1cccc(O)c1 (centres undefined),-3.39% (inactive)
12,CCCCNC(=O)N1CCCC(N(C)CCc2ccc(OC)c(OC)c2)C1 (centres undefined),-0.786% (inactive)
13,CC(C)c1nc2ccc(C(=O)O)cc2[nH]1,7.51% (inactive)
14,OC(CN=c1sc2ccccc2n1CC(O)COc1ccccc1)COc1ccccc1 (centres undefined),0.416% (inactive)
15,O=C1CSC(c2ccccc2)N1c1nc(-c2ccc(Cl)cc2Cl)cs1 (centres undefined),-1.24% (inactive)
16,CCNCc1cc2cc(C)ccc2[nH]c1=O,4.83% (inactive)
17,COc1ccccc1CNS(=O)(=O)c1ccc2c(c1)NC(=O)CS2,30.5% (inactive)
18,CCOCCCN(C)C1CCN(C(=O)c2oc3ccccc3c2NC(=O)COc2cccc(C)c2)CC1,-3.98% (inactive)
19,S=c1nc(C23CC4CC(CC(C4)C2)C3)nc2sccn12,1.25% (inactive)
20,COc1ccc(NS(=O)(=O)c2cc(NC(=O)/C=C/c3cc(OC)c(OC)c(OC)c3)ccc2N2CCCCC2)cc1,-2.53% (inactive)
21,O=C(c1ccc2c(c1)N(Cc1ccc(F)cc1)C(=O)c1ccccc1S2(=O)=O)N1CCN(c2ccccn2)CC1,0.32% (inactive)
22,O=C(Nc1ncc2c(n1)CC(c1ccco1)CC2=O)c1ccc(Cl)cc1 (centres undefined),-2.44% (inactive)
23,CCn1nccc1C(=O)Nc1ccc(S(=O)(=O)NC23CC4CC(CC(C4)C2)C3)cc1,9.31% (inactive)
24,O=C(O)/C=C/C(=O)NNc1ccc([N+](=O)[O-])cc1,10.2% (inactive)

row,Compound,max response
1,Cc1cccc(NS(=O)(=O)c2ccc(C(=O)NCC(C)(C)N3CCOCC3)cc2)c1C,-1.4% (inactive)
2,O=C(Nc1ccc(F)cc1)N1CCN(c2ccc(F)cc2)CC1,1.7% (inactive)
3,NS(=O)(=O)c1ccc(CCNC(=O)Nc2ccc(Cl)cc2)cc1,11% (inactive)
4,COC(=O)[C@@H](Cc1ccccc1)NC(=O)NCCc1ccccc1,6.92% (inactive)
5,COc1ccc(N2CCN(C3CC(=O)N(c4ccc5c(c4)OCCO5)C3=O)CC2)cc1 (centres undefined),1.96% (inactive)
6,Cc1ccc(S(=O)(=O)N2CCC(=O)N([C@H](COCc3ccccc3)Cc3ccccc3)CC2)cc1,7.08% (inactive)
7,O=C(c1ccc(F)cc1)C1CCN(Cc2cn[nH]c2-c2ccccc2)CC1,-1.57% (inactive)
8,COc1ccc(CC(=O)Nc2sc(Cc3ccccc3)c(C)c2C(N)=O)cc1,-4.58% (inactive)
9,O=C(NCCNc1ccc([N+](=O)[O-])cc1Cl)c1ccccc1F,12.9% (inactive)
10,O=S(=O)(c1ccccc1)N1CN(Cc2ccc(F)cc2)c2nc3ccccc3nc21,19.8% (active)
11,CCOc1ccc(NC(=O)COc2ccc(S(=O)(=O)N3CCCC3)cc2)cc1,1.08% (inactive)
12,O=C(CO/N=C/c1ccccc1O)NNC(=O)c1ccccc1Cl,-2.64% (inactive)
13,CCOc1cc(NC(=O)Nc2ccccc2)c(OCC)cc1NC(=O)CC,-3.19% (inactive)
14,CCC(=O)Oc1cccc(C(=O)Nc2ccc(-c3nnc(-c4ccco4)o3)cc2)c1,35.2% (active)
15,COc1ccc(NC(=O)C2CCC(CNC(=O)[C@@H]3Cc4ccccc4CN3)CC2)cc1 (some centres undefined),15.5% (inactive)
16,Cc1noc(NS(=O)(=O)c2ccc(N/C=C/C(=O)c3ccccc3)cc2)c1C,38.5% (active)
17,Cc1nonc1C1CCCN1Cc1nc(-c2ccc(F)cc2F)oc1C (centres undefined),6.22% (inactive)
18,CCCC1OC23CCCCC2C(C#N)(C#N)C1(C#N)C(=N)O3 (centres undefined),-1.48% (inactive)
19,COc1cccc(C(=O)Nc2nnc(S(=O)(=O)N(C)c3ccccc3)s2)c1,-2.81% (inactive)
20,COc1ccc(C(=O)NC2CC2)cc1OC1CCN(C/C=C/c2ccccc2)CC1,2.49% (inactive)
21,COc1ccc(S(=O)(=O)NCCOc2ccccc2)cc1F,-4.53% (inactive)
22,COC(=O)c1cn(CC(=O)NCc2cccs2)c2ccccc12,68.2% (active)
